A short description of test [1]: qHTS assay to identify small molecule antagonists of the glucocorticoid receptor (GR) signaling pathway - cell viability counter screen (AID 720693). Further: nearly all actives have a fitted effect of over 55% in size.
Test [2] in a line: qHTS assay for identifying genotoxic compounds that show differential cytotoxicity against isogenic chicken DT40 cell lines with known DNA damage response pathways - wild type cell line (AID 743012). Further: nearly all actives have a fitted effect of over 60% in size. Further: potency means the concentration at half of the fitted maximal effect. Summed up:
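First, wild type DT40 cells were plated at 300 per well and equilibrated about 0.5 h at 37 C/5% CO2. Next, compounds in DMSO were added and exposure lasted 40 h. Finally, CellTiter-Glo was added for 30 min at room temperature and luminescence recorded.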

Test [3] is described as follows: qHTS assay for identifying genotoxic compounds that show differential cytotoxicity against isogenic chicken DT40 cell lines with known DNA damage response pathways - Rev3 mutant cell line (AID 743014; further: nearly all actives have a fitted effect of over 55% in size; further: potency means the concentration at half of the fitted maximal effect). (In general: Quantitative high-throughput screening tests each substance at several concentrations.)
A short description of test [4]: qHTS assay for identifying genotoxic compounds that show differential cytotoxicity against isogenic chicken DT40 cell lines with known DNA damage response pathways - Rad54/Ku70 mutant cell line (AID 743015). Further: nearly all actives have a fitted effect of over 60% in size. Further: potency means the concentration at half of the fitted maximal effect.
Test [5] in a line: qHTS assay to identify small molecule antagonists of the androgen receptor (AR) signaling pathway - cell viability counter screen (AID 743033; further: nearly all actives have a fitted effect of over 45% in size).
Test [6] concerns the target Androgen receptor (Homo sapiens) (UniProt P10275). The experiment in a line: qHTS assay to identify small molecule antagonists of the androgen receptor (AR) signaling pathway (AID 743035; active means well fitted inhibition curve with a large enough effect in the signal ratio in the repeat runs, not every such curve was filed as active; the % refers to the signal ratio). Summed up: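 Beta-lactamase FRET read (2 h RT incubation with LiveBLAzer B/G) following 16 h of compound plus R1881 treatment of AR-UAS-bla HEK293 cells, which had been pre-incubated 4 h at 37C.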

For test [7] the target is unchanged. The experiment in a line: qHTS assay to identify small molecule agonists of the androgen receptor (AR) signaling pathway (AID 743036; active means well fitted activation curve with a large enough effect in the signal ratio in the repeat runs, with a control signal flat, not every such curve was filed as active; the % refers to the signal ratio). Summed up: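 Cell-based FRET reporter assay: HEK293 line with a UAS-beta-lactamase construct, compounds added in DMSO, 16 h exposure at 37C, then 2 h substrate step at room temperature and fluorescence intensity read.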
Test [8] has the same target. The experiment in a line: qHTS assay to identify small molecule agonists of the androgen receptor (AR) signaling pathway using the MDA cell line (AID 743040; further: nearly all actives have a fitted effect of over 20% in size). The gist of the method: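 Luminescence from ONE-Glo, read after 30 min at room temperature, reflects MMTV-driven luciferase in MDA-kb2 cells (AR- and GR-responsive). Treatment lasted 16 h at 37C, 0% CO2.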
Test [9] can be described thus: qHTS assay to identify small molecule antagonists of the androgen receptor (AR) signaling pathway using the MDA cell line - cell viability counter screen (AID 743041; further: nearly all actives have a fitted effect of over 45% in size). The gist of the method: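 Viability counter screen run alongside the AR antagonist reporter: cells seeded 5 h before compound, R1881 added, 16 h incubation at 37C without CO2, fluorescent CellTiter-Fluor signal quantified.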

In test [10] the target is Androgen receptor (Homo sapiens) (UniProt P10275). The test can be described thus: qHTS assay to identify small molecule antagonists of the androgen receptor (AR) signaling pathway using the MDA cell line (AID 743042; further: nearly all actives have a fitted effect of over 55% in size). The gist of the method: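 MDA-kb2 cells (human breast carcinoma, stably carrying an MMTV-luciferase reporter responsive to AR and GR) were plated at 3,000 cells/well and preincubated 5 hr at 37C, then given compound plus R1881 agonist for 16 h. ONE-Glo luminescence was read.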
Androgen receptor (Homo sapiens), sequence (P10275 whole entry, looked up): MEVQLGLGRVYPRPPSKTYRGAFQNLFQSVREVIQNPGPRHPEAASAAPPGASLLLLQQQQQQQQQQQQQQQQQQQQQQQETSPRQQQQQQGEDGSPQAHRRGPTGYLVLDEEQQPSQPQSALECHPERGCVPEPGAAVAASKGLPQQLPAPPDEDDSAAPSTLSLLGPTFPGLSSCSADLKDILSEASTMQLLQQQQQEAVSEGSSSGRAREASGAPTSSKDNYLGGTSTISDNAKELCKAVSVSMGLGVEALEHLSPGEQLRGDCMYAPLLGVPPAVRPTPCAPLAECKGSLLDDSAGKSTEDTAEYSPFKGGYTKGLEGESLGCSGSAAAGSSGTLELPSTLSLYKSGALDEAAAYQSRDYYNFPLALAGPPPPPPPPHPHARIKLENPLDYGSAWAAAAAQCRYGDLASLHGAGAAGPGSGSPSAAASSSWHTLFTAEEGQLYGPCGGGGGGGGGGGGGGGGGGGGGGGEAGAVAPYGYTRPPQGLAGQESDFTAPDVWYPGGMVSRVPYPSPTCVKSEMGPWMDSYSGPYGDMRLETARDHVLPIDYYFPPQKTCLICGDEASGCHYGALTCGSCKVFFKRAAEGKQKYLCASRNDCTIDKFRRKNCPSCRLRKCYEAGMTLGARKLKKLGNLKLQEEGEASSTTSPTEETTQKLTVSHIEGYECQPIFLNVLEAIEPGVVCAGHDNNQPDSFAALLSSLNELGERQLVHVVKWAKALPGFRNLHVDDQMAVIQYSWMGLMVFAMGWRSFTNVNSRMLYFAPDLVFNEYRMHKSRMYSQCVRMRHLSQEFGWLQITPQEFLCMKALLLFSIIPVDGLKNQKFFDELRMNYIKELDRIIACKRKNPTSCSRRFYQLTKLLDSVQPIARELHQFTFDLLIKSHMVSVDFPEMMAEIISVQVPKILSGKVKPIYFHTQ

Records with an inconclusive call do not appear. Activity calls are given as the source filed them. Unless noted, the call rests on the fitted dose curve; in most records, active means well fitted curve in the direction sought with a large enough effect in the repeat runs; inconclusive means weak or mixed curves; inactive means no such curve, though single readings can be large; an effect the other way counts as inactive or inconclusive.

Turning to `CC(C)(Cc1c[nH]c2ccccc12)NCC(O)COc1ccccc1C#N` (stereo unspecified), in test [1], the Potency result is “inactive”. Besides, the Potency is 9.44 µM (active) in [2], 13.3 µM (active) in test [3] and 16.8 µM (active) in test [4].

For `O=C1c2ccccc2C(=O)c2c1ccc(O)c2O`, the Potency entry in test [1], in test [2], in test [3], in test [4] and in test [5] was “inactive” each time.

Take `CCCCCCOC(=O)c1ccccc1`: the Potency entry in test [1] was “inactive”. For the same compound, the Potency in [2] is 68.6 µM (active); in test [3], 61.1 µM (active); in [4], 61.1 µM (active).

As for `NC(=O)c1ccccc1`, the Potency entry in [1], in test [2], in test [3], in [4], in test [5] and in [6] was “inactive” throughout. In addition, the Potency result in test [9] and in test [10] was “inactive” throughout. The result in [7] and in [8] was inactive.

As for `Cc1cc(SC2=C(O)C[C@@](CCc3ccc(N)cc3)(C(C)C)OC2=O)c(C(C)(C)C)cc1CO`, the Potency entry in test [1], in test [2], in test [3], in test [4], in test [5] and in [6] was “inactive” each time. The Potency result in [9] and in test [10] was “inactive” each time. The compound was classed as inactive in test [8].

As to `CCC1=C(C)CN(C(=O)NCCc2ccc(S(=O)(=O)NC(=O)NC3CCC(C)CC3)cc2)C1=O` (stereo unspecified), the Potency entry in test [1], in [2], in [3], in [4], in test [5] and in test [6] was “inactive” throughout. In addition, the Potency entry in test [9] and in [10] was “inactive” throughout. For the same compound, the result in test [8] was inactive.

As to `C=Cc1ccc(C=C)cc1`, the Potency result in test [1], in [2], in [3], in test [4], in test [5] and in test [9] was “inactive” throughout.

As for `FC(F)(Cl)C(F)(Cl)Cl`, the Potency entry in test [1], in test [2], in [3], in test [4], in [5] and in test [6] was “inactive” each time. In addition, the Potency result in test [9] and in test [10] was “inactive” throughout. For the same compound, the result in [7] and in [8] was inactive.

Consider `CCCCCCCCOCCCN`, for which the Potency entry in test [1], in test [5], in test [6], in test [9] and in [10] was “inactive” throughout. The Potency in test [2] was 4.33 µM (active); in test [3], 6.86 µM (active); in test [4], 6.86 µM (active). Besides, the compound was classed as inactive in [8].

As to `C1=COCCC1`, the Potency entry in test [1], in test [2], in [3], in test [4], in [5] and in test [9] was “inactive” each time.

On to `CCCCC(CC)COCCC#N` (stereo unspecified), for which the Potency result in [1], in [2], in test [3] and in test [4] was “inactive” each time.

For the compound `CC(=O)Oc1cccc2c1C(=O)c1c(OC(C)=O)cc(C(=O)O)cc1C2=O`, the Potency entry in [1], in test [2], in test [3], in test [4], in test [5] and in [10] was “inactive” each time. The compound was called inactive in test [8].

Turning to `Clc1cc(Cl)c2c(c1)N=C1CCCCCN1C2`, the Potency result in test [1], in test [5] and in test [9] was “inactive” throughout. Moreover, the Potency was 13.3 µM (active) in test [2], 8.41 µM (active) in test [3] and 13.3 µM (active) in test [4].

Consider `CC(C)(O)C(=O)O`, for which the Potency entry in [1], in test [2], in test [3], in test [4], in test [5] and in test [9] was “inactive” each time.

`CCC(=O)O[C@@H]1C[C@H]2CC[C@]1(C)C2(C)C`: the Potency entry in test [1], in [2], in test [3], in test [4], in [5] and in test [9] was “inactive” in each case.

As for `O=C(NC1CCN(CCc2c[nH]c3ccccc23)CC1)c1ccccc1`, the Potency entry in test [1], in test [5] and in test [9] was “inactive” each time. The Potency in test [2] is 23.7 µM (active); in test [3] it was 33.5 µM (active); in test [4] it was 29.8 µM (active).

In the case of `O=C1OC(=O)C2CC=CCC12` (stereo unspecified), the Potency entry in test [1], in test [2], in test [3], in test [4], in test [5] and in test [9] was “inactive” throughout.

Take `CC(C)CCCCCCCOC(=O)c1ccc(C(=O)OCCCCCCCC(C)C)c(C(=O)OCCCCCCCC(C)C)c1`: the Potency result in test [1], in [2], in test [3], in test [4], in [5] and in test [9] was “inactive” throughout.

In the case of `CCCCCCCCCCCCN1CCOCC1`, the Potency result in test [1], in [5] and in test [9] was “inactive” in each case. In addition, the Potency is 27.3 µM (active) in [2], 8.63 µM (active) in [3] and 19.3 µM (active) in test [4].

Turning to `Cc1c(Cl)cccc1[N+](=O)[O-]`, the Potency entry in [1], in [2], in test [3], in test [4], in [5] and in test [9] was “inactive” in each case.

Take `Oc1ccc(CCNCCCCCCNCCc2ccccc2)cc1O`: the Potency result in test [1], in [5] and in [9] was “inactive” in each case. Further, the Potency in test [2] is 13.3 µM (active); in [3] it was 29.8 µM (active); in [4], 26.6 µM (active).

Regarding `C[C@H]1C[C@H]2[C@@H]3CCC4=CC(=O)C=C[C@]4(C)[C@@]3(F)[C@@H](O)C[C@]2(C)[C@@]1(O)C(=O)COP(=O)(O)O`, the Potency result in [1], in test [2], in test [3], in [4], in test [5] and in test [9] was “inactive” throughout.

With `Cc1cc(C)c(C)c(O)c1`, the Potency entry in [1], in test [2], in [3], in test [4], in [5] and in test [9] was “inactive” throughout.

Take `O=C(Cl)c1cc(Cl)cc(Cl)c1`: the Potency result in [1], in test [2], in test [3], in test [4], in test [5] and in test [9] was “inactive” in each case.

As for `CC1(C)C(=O)NC(=O)N1CO`, the Potency entry in test [1], in test [2], in [3], in [4], in test [5] and in test [9] was “inactive” each time.

Consider `CO[C@@H]1[C@@H](O[C@@H]2O[C@H](C)[C@@H](O[C@H]3C[C@@](C)(O)[C@@H](O)[C@H](C)O3)[C@H](N(C)C)[C@H]2O)[C@@H](CC=O)C[C@@H](C)[C@@H](O[C@@H]2CC[C@H](N(C)C)[C@@H](C)O2)/C=C/C=C/C[C@@H](C)OC(=O)C[C@H]1OC(C)=O`, for which the Potency result in test [1], in test [5] and in test [9] was “inactive” in each case. In addition, the Potency in test [2] is 8.41 µM (active); in test [3], 6.68 µM (active); in test [4], 7.5 µM (active).

Take `CC(C)Cc1nccs1`: the Potency entry in test [1], in test [2], in test [3], in test [4], in test [5] and in test [9] was “inactive” each time.

With `CC1=C(C)C(=O)C(C(CCCCCC(=O)O)c2ccccc2)=C(C)C1=O` (stereo unspecified), the Potency entry in test [1], in test [2], in test [3], in [4], in test [5] and in test [9] was “inactive” each time.

Consider `CC(C)(C)c1ccc(CCC=O)cc1`, for which the Potency result in [1], in test [2], in test [3], in test [4], in test [5] and in test [9] was “inactive” each time.

Turning to `CC(O)C(C)O` (stereo unspecified), the Potency result in test [1], in test [2], in test [3], in test [4], in test [5] and in test [9] was “inactive” throughout.

Source of the values: PubChem BioAssay (Tox21).
